Bead autofluor – counter-screen for toxin protease inhibitors: compound fluorescence; compound autofluorescence counterscreen, microsphere flow cytometry; hits give high values; fluorescence intensity (concentration not given with the values); 360,000 tested, 3.1% active; AID 624483; in the data active = fluorescence intensity above about 16000; inconclusive = no clear call, values can overlap the other calls
BoNT-A LC inh2 – BoNT A light chain protease inhibition; 360,000 tested, 0.17% active; AID 588499; inhibition, % at 10 µM; multiplex microsphere protease substrate cleavage, flow cytometry
VHR inh abs – DUSP3 (human) phosphatase inhibition | 290,000 tested, 0.52% active | P51452 | recombinant VHR phosphatase, pNPP absorbance | inhibition, % at 13.3 µM; in the data active = inhibition above about 50%
Target sequence (P51452 whole entry, looked up): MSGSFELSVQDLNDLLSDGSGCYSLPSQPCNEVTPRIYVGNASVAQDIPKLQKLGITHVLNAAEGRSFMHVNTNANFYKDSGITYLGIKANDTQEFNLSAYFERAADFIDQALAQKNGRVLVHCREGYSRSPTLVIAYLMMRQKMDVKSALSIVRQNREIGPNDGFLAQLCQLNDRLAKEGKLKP
Anthrax LF inh2 – blocks Bacillus anthracis lethal factor protease; 360,000 tested, 0.12% active; multiplex microsphere protease cleavage assay, LF; inhibition, % at 10 µM; P15917
MazEF act – increases E. coli MazEF RNase cleavage of RNA | P0AE70 | FAM/BHQ RNA-DNA oligo cleavage fluorescence, 5 h | activation, % at 20 µM | 350,000 tested, 0.32% active | AID 504720; in the data active = activation above about 50%
Target sequence (P0AE70 whole entry, looked up): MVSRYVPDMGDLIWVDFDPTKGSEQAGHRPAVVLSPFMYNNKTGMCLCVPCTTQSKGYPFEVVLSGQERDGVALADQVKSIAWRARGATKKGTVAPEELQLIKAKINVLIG
BoNT F protease – inhibitors of Botulinum neurotoxin F light chain protease | Multiplex microsphere protease cleavage assay, flow cytometry | inhibition, % at 10 µM | 360,000 tested, 0.22% active | AID 588497; in the data active = inhibition above about 35%, passing the limit was not always enough; inconclusive = no clear call, values can overlap the other calls
Numbers stand for hits; ! = not confirmed by another sample. Sampled rows, rich in hits. Any-hit rate of the full collection: about 4.1%. Rule as the data show it, unless noted: active = inhibition above about 30%; inconclusive = no clear call, values can overlap the other calls; inactive = below that.

Screening COC(=O)c1ccc(NC(=O)CSc2nnc(-c3ccccc3)n2C)cc1 returned Bead autofluor inactive, BoNT-A LC inh2 inactive, VHR inh abs inactive, Anthrax LF inh2 inactive, MazEF act inactive and BoNT F protease inactive.
Cc1ccc(NC(=O)CSc2nnc(-c3cccnc3)n2-c2ccc(C)cc2)cc1 was read as Bead autofluor inactive, BoNT-A LC inh2 inactive, VHR inh abs inactive, Anthrax LF inh2 inactive, MazEF act inactive and BoNT F protease inactive.
For CCn1nc(NC(C)=O)c2cc3cccc(C)c3nc21 the results were Bead autofluor inactive, BoNT-A LC inh2 inactive, VHR inh abs inactive, Anthrax LF inh2 inactive, MazEF act inactive and BoNT F protease inactive.
Cc1ccc(-n2c(=O)cc(NCc3cccnc3)[nH]c2=O)cc1 was read as Bead autofluor 21543, BoNT-A LC inh2 inactive, VHR inh abs inactive, Anthrax LF inh2 inactive, MazEF act inactive and BoNT F protease inactive.
`Cc1cc(C)c2c(N)c(C(=O)N/N=C/c3ccccc3)sc2n1` gave Bead autofluor inactive, BoNT-A LC inh2 inactive, VHR inh abs inactive, Anthrax LF inh2 inactive, MazEF act inactive and BoNT F protease inconclusive.
Screening O=C(NCc1n[nH]c(=S)n1-c1ccccc1)c1ccco1 returned Bead autofluor 19724, BoNT-A LC inh2 inactive, VHR inh abs inactive, Anthrax LF inh2 inactive, MazEF act inactive and BoNT F protease inactive.
For CCc1ccc(S(=O)(=O)/N=C2/C=C(Sc3ncn[nH]3)C(=O)c3ccccc32)cc1 the results were Bead autofluor inactive, BoNT-A LC inh2 inactive, VHR inh abs 55.1, Anthrax LF inh2 inactive, MazEF act inactive and BoNT F protease inactive.
Screening COc1cccc(-c2nnc(SCC(=O)OC(C)C)n2N)c1 returned Bead autofluor 19700, BoNT-A LC inh2 inactive, VHR inh abs inactive, Anthrax LF inh2 inactive, MazEF act inactive and BoNT F protease inactive.
`CCN1CCN(CC(=O)N2c3ccccc3CC2C)CC1` (configuration not stated) gave Bead autofluor 24267, BoNT-A LC inh2 inactive, VHR inh abs inactive, Anthrax LF inh2 inactive, MazEF act inactive and BoNT F protease inactive.
`CN(C)c1cncc(C(=O)O)c1` gave Bead autofluor inactive, BoNT-A LC inh2 inactive, VHR inh abs inactive, Anthrax LF inh2 inactive, MazEF act inactive and BoNT F protease inactive.
COc1ccc(NC(=O)C2Cc3c(-c4ccccc4)ccnc3O2)cc1OC (configuration not stated) was read as Bead autofluor inactive, BoNT-A LC inh2 inactive, Anthrax LF inh2 inactive and BoNT F protease inactive.
For COc1ccc(N2CCC(CNC(=O)Nc3ccccc3)C2)cc1 (configuration not stated) the results were Bead autofluor 19305, BoNT-A LC inh2 inactive, VHR inh abs inactive, Anthrax LF inh2 inactive, MazEF act inactive and BoNT F protease inactive.
O=C(O)c1ccccc1C(=O)OCC1CCC(=NO)CC1 (configuration not stated) was read as Bead autofluor inactive, BoNT-A LC inh2 inactive, Anthrax LF inh2 inactive, MazEF act inactive and BoNT F protease inactive.
Screening NC(CO)C(=O)NNCc1ccc(O)c(O)c1O (configuration not stated) returned Bead autofluor inactive, BoNT-A LC inh2 inactive, VHR inh abs inactive, Anthrax LF inh2 inactive, MazEF act 223 and BoNT F protease inactive.
For Cc1ccc(S(=O)(=O)NCCCNC(=O)N2CCOCC2)cc1 the results were Bead autofluor inactive, BoNT-A LC inh2 inactive, VHR inh abs inactive, Anthrax LF inh2 inactive, MazEF act inactive and BoNT F protease inactive.
Screening CCOc1ccccc1C(=O)Nc1ccccc1C(N)=O returned Bead autofluor 23043, BoNT-A LC inh2 inconclusive, VHR inh abs inactive, Anthrax LF inh2 inactive, MazEF act inactive and BoNT F protease inactive.
Cc1ccc(C)c(OCCn2cc(/C=C(\C#N)C(=O)NCC3CCCO3)c3ccccc32)c1 (configuration not stated) was read as Bead autofluor inactive, BoNT-A LC inh2 inactive, VHR inh abs inactive, Anthrax LF inh2 inactive, MazEF act inactive and BoNT F protease inactive.
CCOC(=O)c1ccc(N=C(c2ccccc2)c2c(O)n(C)c(=O)n(C)c2=O)cc1 was read as Bead autofluor inactive, BoNT-A LC inh2 inactive, VHR inh abs inactive, Anthrax LF inh2 31, MazEF act inactive and BoNT F protease inconclusive.
Screening O=c1ccn([C@@H]2O[C@H](CNCc3cccn3-c3ccncc3)[C@@H](O)[C@H]2O)c(=O)[nH]1 returned Bead autofluor inactive, BoNT-A LC inh2 inactive, Anthrax LF inh2 inactive and BoNT F protease inactive.
`CC(=O)Oc1c(Cl)cc(N(C(C)=O)S(=O)(=O)c2ccccc2)c2ccccc12` gave Bead autofluor inactive, BoNT-A LC inh2 inactive, Anthrax LF inh2 inactive, MazEF act inactive and BoNT F protease inactive.
`COc1ccc(OCC(=O)Nc2cccc(-c3nc4ccccc4[nH]3)c2)cc1` gave Bead autofluor 24148, BoNT-A LC inh2 inconclusive, VHR inh abs inactive, Anthrax LF inh2 inactive, MazEF act inactive and BoNT F protease inactive.
Cc1noc(C)c1C(=O)Nc1nc(C23CC4CC(CC(C4)C2)C3)cs1 was read as Bead autofluor 23212, BoNT-A LC inh2 inactive, VHR inh abs inactive, Anthrax LF inh2 inactive, MazEF act inactive and BoNT F protease inactive.
Screening CCN1C(=O)CC(c2ccco2)Sc2ccccc21 (configuration not stated) returned Bead autofluor 17133, BoNT-A LC inh2 inactive, VHR inh abs inactive, Anthrax LF inh2 inactive, MazEF act inactive and BoNT F protease inactive.
For COc1ccc(CCNC(=O)CSc2nnc(Cn3c(=O)sc4ccccc43)n2C)cc1OC the results were Bead autofluor 24341, BoNT-A LC inh2 inconclusive, VHR inh abs inactive, Anthrax LF inh2 inactive, MazEF act inactive and BoNT F protease inactive.
Screening CC(NC(=O)COC(=O)c1ccc2c(=O)n3c(nc2c1)CCCCC3)c1ccc(F)cc1 (configuration not stated) returned Bead autofluor inactive, BoNT-A LC inh2 inactive, Anthrax LF inh2 inactive, MazEF act inactive and BoNT F protease inactive.
Screening COc1nc(NCc2cccnc2)nc(OC)n1 returned Bead autofluor 16316, BoNT-A LC inh2 inconclusive, VHR inh abs inactive, Anthrax LF inh2 inactive, MazEF act inactive and BoNT F protease inactive.
`O=C1COc2ccc(S(=O)(=O)CCC(=O)NC3CCCCC3)cc2N1` gave Bead autofluor inactive, BoNT-A LC inh2 inactive, VHR inh abs inactive, Anthrax LF inh2 inactive, MazEF act inactive and BoNT F protease inactive.
Screening COc1ccc2[nH]c(C(=O)NCCCN3CCCC3=O)c(C)c2c1 returned Bead autofluor inactive, BoNT-A LC inh2 inactive, VHR inh abs inactive, Anthrax LF inh2 inactive, MazEF act inactive and BoNT F protease inactive.
Screening Cc1ccc2oc(=O)c3cc(C(=O)NCCCN4CCCC(C)C4)sc3c2c1 (configuration not stated) returned Bead autofluor inactive, BoNT-A LC inh2 inactive, VHR inh abs 51, Anthrax LF inh2 inactive, MazEF act inactive and BoNT F protease inactive.
`CCCCc1ccc(NS(=O)(=O)c2cccc(C(=O)N3CCNC(=O)C3)c2)cc1` gave MazEF act inactive.
`CCOC(=O)c1c(CN2CCCCC2)oc2ccc(OC)cc12` gave Bead autofluor 19520!, BoNT-A LC inh2 inactive, VHR inh abs inactive, Anthrax LF inh2 inactive, MazEF act inactive and BoNT F protease inactive.

Screening results from PubChem.
